Of roughly 8,800 targets only a part is listed; those with a hit were picked by preference. About 0.5% of all pairs of compound and target were hits.
Assays:
Test in all cases: log2 fold change, soluble protein after heating vs DMSO (PISA); higher = thermal stabilisation; K562 lysate, 10 uM; active = over 0.2 and 3.5 SD of the protein, either way, in both replicates (recomputed)
ibrutinib = compound: C=CC(=O)N1CCC[C@@H](n2nc(-c3ccc(Oc4ccccc4)cc3)c3c(N)ncnc32)C1 [ibrutinib]
Method in brief: (§1)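 Values give the log-two fold change in thermal stability against solvent controls, from duplicates. Crude K562 extract at 1 mg/mL protein, made by dounce homogenisation in PBS pH 7.4 with 1 mM MgCl2, was treated with 10 μM compound for 30 min. After 3 min heating across 48°C-58°C, aliquots were pooled, adjusted to 0.5% NP-40 at 4°C and centrifuged at 21,000xg for 90 min. The supernatant was measured by TMTpro 16plex LC-MS/MS with channel sums equalised.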

[1] = compound: CC(=O)c1cnc2ccc(-c3cc(Cl)c(O)c(Cl)c3)nc2c1N[C@H]1CC[C@H](CN(C)C)CC1
Method in brief: as §1

ralimetinib = compound: CC(C)(C)Cn1c(N)nc2ccc(-c3[nH]c(C(C)(C)C)nc3-c3ccc(F)cc3)nc21 [ralimetinib]
Method in brief: as §1

[2] = compound: CC(C)(O)CC(=O)NCCn1ccc2ncnc(Nc3ccc(Oc4cccc(C(F)(F)F)c4)c(Cl)c3)c21
Method in brief: as §1

[3] = compound: CC(C)C1=C2N=C(C=C(N2N=C1)NCC3=CC=CC=C3)NCCCCCCN
Method in brief: as §1

[4] = compound: CC1=C(C(CC(=O)N1)C2=CC=C(C=C2)C(F)(F)F)C(=O)NC3=C(C=C4C(=C3)C=NN4)F
Method in brief: as §1

[5] = compound: CC1=C(C2=C(C=C1)C(=O)C3=CC=CC=C3N2CCCN)C
Method in brief: as §1

[6] = compound: CC1=C(C=C(C=C1)NC(=O)C2=CC(=CC=C2)C(C)(C)C#N)NC3=CC4=C(C=C3)N=CN(C4=O)C
Method in brief: as §1

[7] = compound: CC1=C(C=C(C=C1)NC(=O)C2=CC(=CC=C2)N(C)C)NC(=O)C3=CC=C(C=C3)O
Method in brief: as §1

[8] = compound: CC1=CC=C(C=C1)SC2=C3C=C(SC3=CN=C2)C(=O)N
Method in brief: as §1

vemurafenib = compound: CCCS(=O)(=O)Nc1ccc(F)c(C(=O)c2c[nH]c3ncc(-c4ccc(Cl)cc4)cc23)c1F [vemurafenib]
Method in brief: as §1

[9] = compound: CCCS(=O)(=O)Nc1ccc(F)c(C(=O)c2c[nH]c3ncc(Cl)cc23)c1F
Method in brief: as §1

barasertib = compound: CCN(CCCOc1ccc2c(Nc3cc(CC(=O)Nc4cccc(F)c4)[nH]n3)ncnc2c1)CCOP(=O)(O)O [barasertib]
Method in brief: as §1

[10] = compound: CC[C@@H]1C(=O)N(C)c2cnc(Nc3ccc(C(=O)NC4CCN(C)CC4)cc3OC)nc2N1C1CCCC1
Method in brief: as §1

volasertib = compound: CC[C@@H]1C(=O)N(C)c2cnc(Nc3ccc(C(=O)N[C@H]4CC[C@H](N5CCN(CC6CC6)CC5)CC4)cc3OC)nc2N1C(C)C [volasertib]
Method in brief: as §1

[11] = compound: CCn1c(C(=O)N(C2CC2)C2CC2)cc2c3c(ncn3C)c(Nc3cc(C)n(C)n3)nc21
Method in brief: as §1

[12] = compound: CCn1cc(-c2ccnc3[nH]c(-c4cccc(CN(C)C)c4)cc23)c(-c2ccc(NC(=O)N(C)C)cc2)n1
Method in brief: as §1

[13] = compound: CN1CCC(CNc2ccc3ncc(-c4cccc(OC(F)(F)F)c4)n3n2)CC1
Method in brief: as §1

saracatinib = compound: CN1CCN(CCOc2cc(OC3CCOCC3)c3c(Nc4c(Cl)ccc5c4OCO5)ncnc3c2)CC1 [saracatinib]
Method in brief: as §1

sotrastaurin = compound: CN1CCN(c2nc(C3=C(c4c[nH]c5ccccc45)C(=O)NC3=O)c3ccccc3n2)CC1 [sotrastaurin]
Method in brief: as §1

Measured: log2 fold change

DYRK1A (UniProt Q13627)
inactive: ibrutinib -0.019 | ralimetinib -0.003 | [2] 0.011 | [3] 0.01 | [4] 0.007 | [5] 0.005 | [6] -0.007 | [7] -0.024 | [8] 0.034 | vemurafenib -0.06 | [9] -0.009 | barasertib 0.025 | [10] -0.047 | volasertib -0.016 | [11] 0.038 | [12] -0.004 | [13] 0.044 | saracatinib -0.017 | sotrastaurin -0.013
active: [1] 0.264

FOXJ3 (UniProt Q9UPW0)
UniProt Q9UPW0, sequence (Q9UPW0 whole entry, looked up): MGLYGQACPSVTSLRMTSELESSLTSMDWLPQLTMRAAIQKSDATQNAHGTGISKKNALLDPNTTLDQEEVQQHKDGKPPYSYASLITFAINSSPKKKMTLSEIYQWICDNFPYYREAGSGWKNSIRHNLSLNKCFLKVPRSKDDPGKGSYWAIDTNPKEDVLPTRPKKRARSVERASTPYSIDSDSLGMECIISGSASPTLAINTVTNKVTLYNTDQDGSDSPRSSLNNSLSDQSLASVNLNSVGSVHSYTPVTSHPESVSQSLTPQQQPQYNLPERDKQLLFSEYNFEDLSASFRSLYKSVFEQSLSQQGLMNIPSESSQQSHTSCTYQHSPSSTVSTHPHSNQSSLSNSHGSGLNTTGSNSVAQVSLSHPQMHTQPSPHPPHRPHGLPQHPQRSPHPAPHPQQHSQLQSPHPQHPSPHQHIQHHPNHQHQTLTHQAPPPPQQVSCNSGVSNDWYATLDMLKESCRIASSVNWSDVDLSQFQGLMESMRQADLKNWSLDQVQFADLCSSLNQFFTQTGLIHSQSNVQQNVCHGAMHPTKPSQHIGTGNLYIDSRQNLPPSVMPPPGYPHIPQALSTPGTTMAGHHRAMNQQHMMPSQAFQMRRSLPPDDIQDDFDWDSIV
inactive: ibrutinib -0.003 | [1] 0.002 | ralimetinib -0.021 | [2] -0.08 | [3] 0.047 | [4] -0.026 | [5] -0.022 | [6] 0.071 | [7] 0.025 | [8] 0.006 | vemurafenib 0.111 | [9] 0.124 | barasertib 0.038 | [10] 0.054 | volasertib -0.096 | [11] 0.02 | [12] 0.032 | [13] -0.08 | saracatinib 0.023 | sotrastaurin 0.018

EPB41, A0A2R8Y6D0
inactive: ibrutinib 0.04 | [1] 0.007 | ralimetinib 0.171 | [2] 0.094 | [3] -0.061 | [4] -0.012 | [5] 0 | [6] -0.065 | [7] 0.078 | [8] -0.02 | vemurafenib -0.019 | [9] -0.004 | barasertib 0.043 | [10] -0.108 | volasertib 0.006 | [11] -0.24 | [12] -0.047 | saracatinib -0.082 | sotrastaurin 0.044
active: [13] 0.594

DSN1 (UniProt Q9H410)
UniProt Q9H410, sequence (Q9H410 whole entry, looked up): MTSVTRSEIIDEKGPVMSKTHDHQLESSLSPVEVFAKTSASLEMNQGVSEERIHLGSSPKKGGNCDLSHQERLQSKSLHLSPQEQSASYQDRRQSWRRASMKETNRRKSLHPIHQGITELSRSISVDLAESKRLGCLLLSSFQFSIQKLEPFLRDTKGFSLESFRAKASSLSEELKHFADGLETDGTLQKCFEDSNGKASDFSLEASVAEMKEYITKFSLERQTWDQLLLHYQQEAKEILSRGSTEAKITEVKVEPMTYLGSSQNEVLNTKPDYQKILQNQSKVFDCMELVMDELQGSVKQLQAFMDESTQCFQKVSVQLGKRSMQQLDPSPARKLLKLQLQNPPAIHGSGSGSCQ
inactive: ibrutinib -0.004 | [1] -0.023 | ralimetinib 0.011 | [2] 0.001 | [3] -0.015 | [4] 0.024 | [5] -0.018 | [6] 0.017 | [7] 0.025 | [8] -0.011 | vemurafenib 0 | [9] 0.043 | barasertib 0.007 | [10] 0.034 | volasertib 0.001 | [11] 0.001 | [12] -0.017 | [13] 0.01 | saracatinib 0.034 | sotrastaurin 0.003

FAM83D (UniProt Q9H4H8)
UniProt Q9H4H8, sequence (Q9H4H8 whole entry, looked up): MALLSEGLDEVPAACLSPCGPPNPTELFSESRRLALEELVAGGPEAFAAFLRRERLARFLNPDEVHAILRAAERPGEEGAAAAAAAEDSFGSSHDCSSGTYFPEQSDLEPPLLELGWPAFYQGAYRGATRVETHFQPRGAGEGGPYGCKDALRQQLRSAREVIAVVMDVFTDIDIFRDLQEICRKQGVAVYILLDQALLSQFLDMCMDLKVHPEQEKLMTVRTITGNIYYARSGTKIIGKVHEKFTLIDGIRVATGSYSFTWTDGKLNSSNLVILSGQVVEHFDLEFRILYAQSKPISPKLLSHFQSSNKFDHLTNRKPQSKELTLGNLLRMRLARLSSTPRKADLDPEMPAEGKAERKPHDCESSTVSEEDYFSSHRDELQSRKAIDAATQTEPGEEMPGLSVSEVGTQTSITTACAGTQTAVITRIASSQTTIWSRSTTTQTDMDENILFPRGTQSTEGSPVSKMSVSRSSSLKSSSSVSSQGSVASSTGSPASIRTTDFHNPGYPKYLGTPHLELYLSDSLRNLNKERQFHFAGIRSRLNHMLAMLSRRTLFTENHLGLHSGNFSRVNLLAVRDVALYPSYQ
inactive: ibrutinib 0.028 | [1] 0.031 | ralimetinib 0.041 | [2] -0.018 | [3] 0.013 | [4] 0.038 | [5] -0.098 | [6] -0.032 | [7] 0.031 | [8] 0.017 | vemurafenib -0.015 | [9] 0 | barasertib 0.074 | [10] 0.045 | volasertib -0.047 | [11] -0.01 | [12] -0.052 | [13] 0.029 | saracatinib -0.008 | sotrastaurin 0.032

ERLIN1 (UniProt O75477)
inactive: ibrutinib 0.005 | [1] 0.034 | ralimetinib -0.011 | [2] 0.038 | [3] -0.007 | [4] 0.044 | [5] 0.005 | [6] -0.052 | [7] -0.008 | [8] 0.012 | vemurafenib 0.01 | [9] 0.013 | barasertib 0.008 | [10] -0.037 | volasertib -0.029 | [11] 0.033 | [12] 1.01 | [13] -0.059 | saracatinib 0.041 | sotrastaurin -0.023

FHOD1 (UniProt Q9Y613)
inactive: ibrutinib 0.001 | [1] 0.03 | ralimetinib 0.041 | [2] -0.019 | [3] -0.002 | [4] -0.006 | [5] 0.006 | [6] 0.003 | [7] 0.025 | [8] -0.004 | vemurafenib -0.018 | [9] 0.018 | barasertib 0.042 | [10] -0.05 | volasertib -0.034 | [11] 0.048 | [12] 0.013 | [13] -0.017 | saracatinib 0.015 | sotrastaurin 0.036

DVL2 (UniProt O14641)
inactive: ibrutinib -0.032 | [1] 0.085 | ralimetinib 0.022 | [2] 0.032 | [3] -0.019 | [4] 0.028 | [5] -0.056 | [6] -0.072 | [7] 0.045 | [8] 0.11 | vemurafenib 0.067 | [9] -0.172 | barasertib 0.119 | [10] -0.033 | volasertib 0 | [11] 0.007 | [12] 0.011 | [13] -0.003 | saracatinib 0.018 | sotrastaurin -0.055

FECH isoform 2 (UniProt P22830)
UniProt P22830, sequence (P22830 whole entry, looked up): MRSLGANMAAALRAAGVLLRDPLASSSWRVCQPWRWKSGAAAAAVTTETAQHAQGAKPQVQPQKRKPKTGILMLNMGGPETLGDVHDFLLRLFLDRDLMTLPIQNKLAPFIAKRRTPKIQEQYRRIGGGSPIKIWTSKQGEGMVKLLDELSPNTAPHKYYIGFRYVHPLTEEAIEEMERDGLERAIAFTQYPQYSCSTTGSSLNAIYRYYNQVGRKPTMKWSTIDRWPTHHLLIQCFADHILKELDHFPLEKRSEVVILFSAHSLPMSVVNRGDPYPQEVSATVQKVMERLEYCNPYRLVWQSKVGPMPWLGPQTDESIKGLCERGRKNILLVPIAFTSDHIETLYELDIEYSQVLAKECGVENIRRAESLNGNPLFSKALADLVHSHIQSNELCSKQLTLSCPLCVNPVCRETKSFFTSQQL
active: [8] -1.11 | [9] -0.891
inactive: ibrutinib 0.091 | [1] 0.104 | ralimetinib -0.034 | [2] 0.504 | [3] 0.327 | [4] -0.263 | [5] 0.287 | [6] 0.748 | [7] 0.028 | vemurafenib 0.363 | barasertib -0.082 | [10] 0.477 | volasertib 0.078 | [11] -0.03 | [12] 0.128 | [13] 0.699 | saracatinib -0.287 | sotrastaurin 0.014

DTYMK (UniProt P23919)
UniProt P23919, sequence (P23919 whole entry, looked up): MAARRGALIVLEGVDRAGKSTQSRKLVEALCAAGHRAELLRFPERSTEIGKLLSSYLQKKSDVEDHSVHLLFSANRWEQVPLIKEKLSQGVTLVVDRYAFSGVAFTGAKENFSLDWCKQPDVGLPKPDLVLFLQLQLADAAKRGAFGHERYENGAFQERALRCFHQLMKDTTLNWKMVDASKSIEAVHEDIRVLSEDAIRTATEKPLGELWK
inactive: ibrutinib 0.027 | [1] -0.018 | ralimetinib 0.049 | [2] -0.015 | [3] 0.023 | [4] -0.035 | [5] -0.005 | [6] -0.017 | [7] 0.038 | [8] -0.002 | vemurafenib -0.008 | [9] 0.042 | barasertib 0.022 | [10] -0.062 | volasertib 0.006 | [11] 0.059 | [12] 0.011 | [13] -0.032 | saracatinib 0.011 | sotrastaurin -0.033

FTSJ3 (UniProt Q8IY81)
UniProt Q8IY81, sequence (Q8IY81 whole entry, looked up): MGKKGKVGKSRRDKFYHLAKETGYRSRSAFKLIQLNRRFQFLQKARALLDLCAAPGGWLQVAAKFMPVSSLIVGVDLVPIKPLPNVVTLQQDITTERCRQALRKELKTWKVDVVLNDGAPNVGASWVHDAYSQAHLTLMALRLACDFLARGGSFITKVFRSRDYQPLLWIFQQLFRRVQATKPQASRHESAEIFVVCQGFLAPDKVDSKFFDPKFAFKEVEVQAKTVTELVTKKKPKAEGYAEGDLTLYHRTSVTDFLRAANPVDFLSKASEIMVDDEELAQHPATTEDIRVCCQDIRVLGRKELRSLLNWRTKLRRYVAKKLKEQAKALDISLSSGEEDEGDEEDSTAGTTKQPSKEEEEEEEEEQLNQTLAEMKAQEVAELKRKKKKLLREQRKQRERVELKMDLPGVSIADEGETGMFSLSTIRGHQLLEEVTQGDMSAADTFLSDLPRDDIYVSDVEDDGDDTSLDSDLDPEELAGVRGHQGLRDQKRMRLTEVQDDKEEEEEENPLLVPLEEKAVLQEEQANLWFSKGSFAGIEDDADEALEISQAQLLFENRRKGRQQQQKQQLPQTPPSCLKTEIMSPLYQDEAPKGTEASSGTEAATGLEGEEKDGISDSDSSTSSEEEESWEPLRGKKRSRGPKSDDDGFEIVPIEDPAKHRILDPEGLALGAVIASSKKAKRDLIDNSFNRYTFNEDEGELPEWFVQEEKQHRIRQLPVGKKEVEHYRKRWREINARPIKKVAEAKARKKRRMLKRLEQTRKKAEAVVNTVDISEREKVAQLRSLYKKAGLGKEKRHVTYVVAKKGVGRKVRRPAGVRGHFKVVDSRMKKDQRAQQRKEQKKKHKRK
inactive: ibrutinib 0.05 | [1] 0.005 | ralimetinib 0.026 | [2] -0.033 | [3] 0.086 | [4] 0.016 | [5] -0.037 | [6] -0.01 | [7] 0.002 | [8] 0.04 | vemurafenib -0.004 | [9] -0.011 | barasertib 0.006 | [10] 0.011 | volasertib -0.033 | [11] 0.024 | [12] 0 | [13] -0.005 | saracatinib 0.015 | sotrastaurin -0.003

GGT7 (UniProt Q9UJ14)
UniProt Q9UJ14, sequence (Q9UJ14 whole entry, looked up): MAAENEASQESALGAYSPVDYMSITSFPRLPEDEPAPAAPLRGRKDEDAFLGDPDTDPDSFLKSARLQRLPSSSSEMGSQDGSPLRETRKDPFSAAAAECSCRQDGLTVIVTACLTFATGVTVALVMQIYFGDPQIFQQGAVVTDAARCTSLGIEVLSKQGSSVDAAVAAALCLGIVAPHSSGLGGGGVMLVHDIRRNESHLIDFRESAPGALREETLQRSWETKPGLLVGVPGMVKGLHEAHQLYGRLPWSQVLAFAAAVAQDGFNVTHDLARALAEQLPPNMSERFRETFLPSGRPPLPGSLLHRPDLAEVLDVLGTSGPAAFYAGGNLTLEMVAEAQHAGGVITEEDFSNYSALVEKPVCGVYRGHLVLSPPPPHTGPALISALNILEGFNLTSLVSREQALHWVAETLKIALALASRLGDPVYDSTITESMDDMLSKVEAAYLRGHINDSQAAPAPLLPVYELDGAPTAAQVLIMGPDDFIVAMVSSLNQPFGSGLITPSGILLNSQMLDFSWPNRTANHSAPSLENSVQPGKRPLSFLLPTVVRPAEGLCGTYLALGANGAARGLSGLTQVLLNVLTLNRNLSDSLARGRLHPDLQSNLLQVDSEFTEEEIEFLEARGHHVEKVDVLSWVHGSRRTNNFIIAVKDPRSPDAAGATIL
inactive: ibrutinib 0.019 | [1] 0.004 | ralimetinib -0.07 | [2] -0.106 | [3] -0.05 | [4] 0.003 | [5] -0.066 | [6] -0.032 | [7] 0.035 | [8] 0.017 | vemurafenib 0.003 | [9] 0.029 | barasertib 0.007 | [10] 0.037 | volasertib -0.014 | [11] -0.014 | [12] -0.003 | [13] 0.027 | saracatinib 0.097 | sotrastaurin 0.032

FBLL1 (UniProt A6NHQ2)
inactive: ibrutinib -0.042 | [1] -0.031 | ralimetinib 0.029 | [2] -0.056 | [3] -0.014 | [4] 0.001 | [5] -0.121 | [6] 0.006 | [7] 0.049 | [8] -0.018 | vemurafenib 0.081 | [9] 0.019 | barasertib 0.107 | [10] 0.003 | volasertib -0.041 | [11] -0.014 | [13] 0.046 | saracatinib -0.075 | sotrastaurin 0.056
active: [12] -0.307

EDC3 (UniProt Q96F86)
UniProt Q96F86, sequence (Q96F86 whole entry, looked up): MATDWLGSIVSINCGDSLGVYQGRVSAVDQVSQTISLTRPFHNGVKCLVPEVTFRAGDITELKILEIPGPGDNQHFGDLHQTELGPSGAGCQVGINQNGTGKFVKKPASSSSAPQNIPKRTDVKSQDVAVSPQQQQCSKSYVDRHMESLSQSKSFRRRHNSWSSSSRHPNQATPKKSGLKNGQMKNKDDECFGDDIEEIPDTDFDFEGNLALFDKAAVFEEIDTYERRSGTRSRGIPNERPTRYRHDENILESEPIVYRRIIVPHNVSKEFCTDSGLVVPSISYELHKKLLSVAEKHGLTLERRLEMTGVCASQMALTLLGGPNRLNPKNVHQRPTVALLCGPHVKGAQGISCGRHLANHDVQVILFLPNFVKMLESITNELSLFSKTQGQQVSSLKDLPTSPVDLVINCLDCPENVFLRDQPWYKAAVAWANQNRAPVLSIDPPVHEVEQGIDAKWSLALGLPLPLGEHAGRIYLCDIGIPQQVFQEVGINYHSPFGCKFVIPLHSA
inactive: ibrutinib 0.038 | [1] 0.016 | ralimetinib 0.004 | [2] 0.001 | [3] 0.046 | [4] 0.039 | [5] -0.014 | [6] 0.009 | [7] 0.019 | [8] -0.023 | vemurafenib -0.011 | [9] 0.019 | barasertib -0.01 | [10] 0.066 | volasertib -0.016 | [11] -0.012 | [12] -0.017 | [13] -0.043 | saracatinib 0.006 | sotrastaurin 0.018

GAPDH (UniProt P04406)
inactive: ibrutinib 0.037 | [1] 0.021 | ralimetinib -0.006 | [2] 0.02 | [3] 0.008 | [4] -0.01 | [5] -0.008 | [6] -0.037 | [7] -0.014 | [8] 0.009 | vemurafenib -0.031 | [9] 0.002 | barasertib -0.016 | [10] -0.006 | volasertib -0.002 | [11] -0.009 | [12] 0.042 | [13] -0.032 | saracatinib 0 | sotrastaurin -0.01

GFPT1 (UniProt Q06210)
UniProt Q06210, sequence (Q06210 whole entry, looked up): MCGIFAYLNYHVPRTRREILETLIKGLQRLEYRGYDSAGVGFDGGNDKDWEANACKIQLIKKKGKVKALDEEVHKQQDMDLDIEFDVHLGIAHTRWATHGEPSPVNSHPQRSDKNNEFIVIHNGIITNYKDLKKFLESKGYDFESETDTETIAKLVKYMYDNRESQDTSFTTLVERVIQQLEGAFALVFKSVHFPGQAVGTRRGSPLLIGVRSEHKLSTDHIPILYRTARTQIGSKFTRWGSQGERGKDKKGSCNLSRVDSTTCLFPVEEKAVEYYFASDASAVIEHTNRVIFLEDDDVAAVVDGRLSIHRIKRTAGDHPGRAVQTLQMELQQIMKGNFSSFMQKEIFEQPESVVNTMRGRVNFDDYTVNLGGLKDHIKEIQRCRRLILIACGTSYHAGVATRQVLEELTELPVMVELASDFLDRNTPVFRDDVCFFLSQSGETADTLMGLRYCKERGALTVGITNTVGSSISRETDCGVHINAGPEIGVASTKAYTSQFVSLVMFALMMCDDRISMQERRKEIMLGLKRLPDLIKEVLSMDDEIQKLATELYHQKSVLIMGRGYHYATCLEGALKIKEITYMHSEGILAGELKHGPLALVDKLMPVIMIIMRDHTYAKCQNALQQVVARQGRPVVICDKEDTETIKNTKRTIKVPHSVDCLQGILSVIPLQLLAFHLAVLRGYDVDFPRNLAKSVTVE
inactive: ibrutinib 0.014 | [1] -0.014 | ralimetinib 0.002 | [2] -0.024 | [3] 0.022 | [4] -0.015 | [5] 0.012 | [6] 0.009 | [7] 0.014 | [8] 0.01 | vemurafenib 0.014 | [9] 0.02 | barasertib 0.009 | [10] -0.026 | volasertib -0.036 | [11] 0.007 | [12] 0.009 | [13] -0.042 | saracatinib 0.009 | sotrastaurin -0.014
